Screens (PubChem BioAssay)
Hsp90 Hop PPI: qHTS Assay for Disrupters of an Hsp90 Co-Chaperone Interaction. Hsp90 C-terminal peptide / TPR2A (Hop) interaction, human. AlphaScreen TPR2A-His6 binding biotin-Hsp90 C-terminal peptide. Potency, µM (top dose mostly 57 µM). hit rate 0.44% among 71,000; active = well fitted curve in either direction with a large enough effect; inconclusive = small, poorly fitted or top-dose-only effect, or another doubt
Tau fil binding: qHTS Assay for Tau Filament Binding; Microtubule-associated protein tau (Homo sapiens), P10636; Potency, µM (titrated, usually from 57.1 µM); AID 596, 2007; hit rate 2% among 71,000; recombinant tau filaments, thioflavin S fluorescence, 15 h; filaments grown with octadecylsulfate alongside compound;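 also: actives lower thioflavin S fluorescence by blocking filaments or displacing dye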
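Quantitative HTS: thioflavine S signal from ODS-induced tau filaments, excited at 450 nm, emission 510 nm. Conditions: 1 uM tau, 30 uM ODS, 15 h at 37 C, pH 7.4.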
ALOX15 inhib: qHTS Assay for Inhibitors of 15-hLO (15-human lipoxygenase) | AID 887, 2007 | Potency, µM (top dose mostly 57.1 µM), most hits filed as inhibitors | purified 15hLO-1, xylenol orange hydroperoxide absorbance | hit rate 1.4% among 74,000 | Polyunsaturated fatty acid lipoxygenase ALOX15 (Homo sapiens), P16050; also: nearly all actives have a fitted effect of over 55% in size
Target sequence (P16050 whole entry, looked up): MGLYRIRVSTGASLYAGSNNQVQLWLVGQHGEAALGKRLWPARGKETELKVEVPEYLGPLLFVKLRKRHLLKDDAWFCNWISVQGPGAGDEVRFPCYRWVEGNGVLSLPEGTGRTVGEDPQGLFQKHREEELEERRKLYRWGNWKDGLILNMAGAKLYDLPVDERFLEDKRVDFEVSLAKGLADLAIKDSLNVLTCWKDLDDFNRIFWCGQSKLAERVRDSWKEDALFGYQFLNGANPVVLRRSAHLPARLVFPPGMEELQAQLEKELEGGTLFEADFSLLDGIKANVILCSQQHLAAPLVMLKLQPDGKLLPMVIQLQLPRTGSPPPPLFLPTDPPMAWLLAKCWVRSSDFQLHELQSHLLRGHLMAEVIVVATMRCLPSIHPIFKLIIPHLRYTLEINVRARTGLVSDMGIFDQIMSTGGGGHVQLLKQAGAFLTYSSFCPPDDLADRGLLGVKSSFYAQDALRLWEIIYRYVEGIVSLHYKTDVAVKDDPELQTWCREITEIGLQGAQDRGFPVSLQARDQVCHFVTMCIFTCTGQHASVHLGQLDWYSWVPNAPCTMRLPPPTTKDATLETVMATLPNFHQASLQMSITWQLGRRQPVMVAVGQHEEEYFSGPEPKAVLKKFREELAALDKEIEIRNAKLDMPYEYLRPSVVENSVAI
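Hydroperoxide formed from arachidonic acid (50 uM) by purified human 15hLO-1 (40 nM) oxidizes ferrous iron, and the ferric-xylenol orange complex is read at 573 versus 405 nm. Compounds were preincubated 15 min; reaction ran 6 min at room temperature.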
TsaE inh: qHTS Assay for Inhibitors of YjeE; tRNA threonylcarbamoyladenosine biosynthesis protein TsaE (Escherichia coli (strain …; purified YjeE enzyme, qHTS inhibition assay; Potency, µM; hit rate 0.05% among 71,000; AID 605, 2007
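Fluorescence polarization of a BODIPY Texas Red–ADP probe (2 uM) bound to purified YjeE (10 uM) was read after 15 min room-temperature incubation with compounds. Loss of polarization marks inhibitors; ADP serves as titrated control.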
DNA Pol III inh: qHTS Assay for Inhibitors of DNA Polymerase III Holoenzyme System. Potency, µM (highest dose often 57.1 µM). reconstituted DNA polymerase III holoenzyme replication, biochemical. hit rate 0.25% among 71,000
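Reconstituted *E. coli* holoenzyme (0.35 nM Pol III, 1 nM beta, 154 nM SSB, 2 nM primase) was preincubated with compound for 15 min at RT. Synthesis on 1.4 nM ssM13Gori ran 35 min, then was stopped with PicoGreen/EDTA and read as dsDNA fluorescence.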
ERK AVP inh: qHTS Assay for Inhibitors of the ERK Signaling Pathway using a Homogeneous Screening Assay; HEK293-V1b, vasopressin-stimulated pERK AlphaScreen; Potency, µM (titrated, usually from 57.5 µM), actives largely listed as inhibitors; hit rate 0.99% among 72,000; AID 995, 2007; also: nearly all actives have a fitted effect of over 55% in size
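Phosphorylated ERK1/2 detected via AlphaScreen bead proximity in lysates of V1b-expressing HEK293 cells given 25 nM vasopressin for 5 min after 30 min compound exposure (37 °C). AC50 from Hill equation; basal DMSO 0%, vasopressin 100%.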
Of the large screens only hits and unclear results are named; the others gave an inactive call. Hits are enriched below; roughly 4.2% of the tested compounds scored in any of these assays. Unless noted, calls follow the shape of the dose curve; as a rule, active = well fitted curve in the direction sought with a large enough effect; inconclusive = small, poorly fitted or top-dose-only effect, or another doubt; inactive = no such curve, though single readings can be large; an effect the other way counts as inactive or inconclusive.

Fc1ccc(-c2nnc3ccc(N4CCc5ccccc5C4)nn23)cc1	ALOX15 inhib 25.1µM
COc1ccc(CCn2c(-c3ccco3)nc3ccccc3c2=O)cc1OC	ALOX15 inhib 4µM, ERK AVP inh 10µM
COCCn1c(=O)c(-c2cccc(C#N)c2)nc2cnc(OCc3ccccc3)nc21	Tau fil binding 25.1µM
O=C1c2ccccc2C(O)(Cc2ccccc2)N1C1CCCCC1 (stereo not drawn)	none
C=C(CO)C1Cc2c(ccc3c2OC2COc4cc(OC)c(OC)cc4C2C3=O)O1 (stereo not drawn)	ERK AVP inh inconclusive (no result: Hsp90 Hop PPI, Tau fil binding, TsaE inh, DNA Pol III inh)
Nc1nc(N)[n+]([O-])c(N)c1NCO	none
CCN(CC)S(=O)(=O)c1ccc(Cl)c(C(=O)Nc2nncs2)c1	none
Cc1ccc2nc(NC(=O)CN(C)S(=O)(=O)c3cccc4nsnc34)sc2c1	Tau fil binding 16µM
CCSc1sccc1C1C(C#N)=C(N)N(c2cccnc2)C2=C1C(=O)CCC2 (stereo not drawn)	Tau fil binding inconclusive, ALOX15 inhib inconclusive, ERK AVP inh 31.6µM
O=C1C2C3CCCC3=C3CCCC3C2C(=O)N1c1ccc(F)cc1 (stereo not drawn)	ALOX15 inhib 3.16µM
Cc1cccc2cc(C#N)c(N3CCN(C)CC3)nc12	none
CCC(=O)N1c2ccccc2-c2nnc(SC)nc2OC1c1ccc(N(C)C)cc1 (stereo not drawn)	Tau fil binding 25.1µM
O=C(c1ccncc1)N1CCC2(CCCN(Cc3nccs3)C2)CC1	ALOX15 inhib 0.2µM
NC(=O)c1cccc(S(=O)(=O)N2CC(c3ccccc3)CC2=O)c1 (stereo not drawn)	none
C=CCn1c(N)c(C(=O)NCCC2=CCCCC2)sc1=S	Hsp90 Hop PPI inconclusive, ALOX15 inhib 25.1µM
COc1ccc(C(=O)COC(=O)CN2C(=O)NC(C)(C)C2=O)cc1OC	none
Cc1ccc(NC(=O)CSc2nnc(-c3ccc(S(=O)(=O)N4CCCC4)cc3)o2)cc1C	none
COc1c(F)c(F)c(C(=O)Nc2ccc(NC(=O)c3ccco3)cc2)c(F)c1F	none
N#CCSc1nnc(CNc2cccc(Cl)c2)o1	none
COc1cc([C@H]2Oc3cc([C@H]4Oc5cc(O)cc(O)c5C(=O)[C@@H]4O)ccc3O[C@@H]2CO)ccc1O	ALOX15 inhib inconclusive
COc1ccc(C)cc1N	none
COCCn1c(=O)c(-c2ccccc2)nc2cnc(OCc3ccccc3)nc21	Tau fil binding inconclusive
O=S(=O)(NCCOC12CC3CC(CC(C3)C1)C2)c1cccc2nsnc12	Tau fil binding 16µM, ERK AVP inh inconclusive
COCCCN(C(=O)Nc1ccc(C)c(C)c1)C(C)c1ccccn1 (stereo not drawn)	none
Cc1c(C)n(C(=O)CN2CCN(c3ccccn3)CC2)c2ccccc12	ERK AVP inh inconclusive
Brc1ccc2[nH]c3nc(SCCN4CCOCC4)nnc3c2c1	Tau fil binding 13µM
Cc1cccc(OCC(=O)Nc2ccc(N3CCCC3)cc2)c1C	Hsp90 Hop PPI inconclusive, Tau fil binding inconclusive, ALOX15 inhib inconclusive
Cc1cc(NC(=O)c2cc(-c3ccncc3)nc3c(C)cccc23)no1	Tau fil binding 3.2µM
C=CCn1c(=O)c2c3c(sc2n2c(Nc4ccc(OC)cc4)nnc12)CCCC3	ALOX15 inhib inconclusive, ERK AVP inh inconclusive
N#Cc1ccc(C23CC4(C2)[C@H](CN(Cc2cccnc2)[C@@H]4c2ccccc2)C3c2ccccc2)cc1 (stereo partly drawn)	none (no result: Hsp90 Hop PPI, Tau fil binding, ALOX15 inhib, TsaE inh, DNA Pol III inh)
Nc1cc(N)c(OCC(F)(F)F)cc1OCC(F)(F)F	Tau fil binding 15.8µM, ALOX15 inhib inconclusive
CCCCCOC(=O)c1cc(=O)[nH]c2ccccc12	Tau fil binding 10µM
c1ccc2c(c1)c1c3n2CCNC3CCC1 (stereo not drawn)	none
CC1C(=O)CCC2[C@]1(C)CCC1[C@]2(C)CC[C@@]2(C)C3CC(C)(C)CC[C@]3(C)CC[C@@]12C (stereo partly drawn)	none (no result: Hsp90 Hop PPI, Tau fil binding, TsaE inh, DNA Pol III inh)
Cc1cc(C)c2nc(-c3ccccn3)cc(C(=O)Nc3cc(C)on3)c2c1	none
O=S1(=O)C=C(Sc2nc3ccccc3s2)c2ccccc21	ALOX15 inhib inconclusive, ERK AVP inh 12.6µM
O=S(=O)(Cc1ccccc1)N1CCCCCC1	none
c1ccc2c(c1)[nH]c1nc(SCCN3CCOCC3)nnc12	ERK AVP inh inconclusive
COCCn1c(=O)c(-c2cn(C)c3ccccc23)nc2cnc(Oc3ccccc3)nc21	Hsp90 Hop PPI 3.16µM
Cc1cccc2sc(NC(=O)CNS(=O)(=O)c3ccc(Br)s3)nc12	ERK AVP inh 20µM
CCOc1ccc2c(c1)c1nnc(SCC3CCCO3)nc1n2C (stereo not drawn)	Tau fil binding 32µM, ERK AVP inh inconclusive
N#Cc1cccc(NC(=O)N2CCCC3(CCN(C(=O)c4ccncc4)CC3)C2)c1	none
O=C(Nc1ccc2ncccc2c1)Nc1ccc2ncccc2c1	none
c1csc(CNc2nc3ccccc3n2CCN2CCOCC2)c1	none
CC(C)Cn1c(SCC(=O)c2ccc(Cl)s2)nnc1-c1ccco1	none
Cc1ccc(/C=c2\sc3nc(-c4cccs4)nn3c2=O)o1	ALOX15 inhib 12.6µM
CCN(CC)CCNC(=O)CCCCn1c(=S)[nH]c2c([nH]c3ccc(OC)cc32)c1=O	ALOX15 inhib 13µM
COc1ccc(NC(=O)c2cnn3c(C(F)(F)F)cc(-c4ccco4)nc23)cc1OC	Tau fil binding 0.398µM, DNA Pol III inh 1µM
Cc1cc(C(=O)O)cc(S(=O)(=O)N2CCOCC2)c1C	none
Cn1c(=O)c2c(nc(CN3CCN(Cc4ccccc4)CC3)n2Cc2ccccc2)n(C)c1=O	Tau fil binding inconclusive, ALOX15 inhib 20µM (no result: ERK AVP inh)
CCOC(=O)C(C)Sc1nc(-c2ccco2)cc(C(F)(F)F)c1C#N (stereo not drawn)	Hsp90 Hop PPI inconclusive, Tau fil binding 20µM
CCOC(=O)c1ccc(NC(=O)c2cc3ccccc3o2)cc1	ERK AVP inh 31.6µM
N#CCCn1c(=O)c(-c2ccc(Cl)cc2)nc2cnc(N3CCOCC3)nc21	none
O=c1ccn([C@H]2C[C@H](O)[C@@H](CO)O2)c(=O)[nH]1	none (no result: Hsp90 Hop PPI, Tau fil binding, TsaE inh, DNA Pol III inh)
CCC(=O)N1CCc2cc(S(=O)(=O)NC(C(=O)NCc3ccc(F)cc3)C(C)C)ccc21 (stereo not drawn)	none
CO[C@@]1(NC(=O)CSCC#N)C(=O)N2C(C(=O)O)=C(CSc3nnnn3C)CSC21 (stereo partly drawn)	none (no result: Hsp90 Hop PPI, Tau fil binding, TsaE inh, DNA Pol III inh)
c1cncc(-c2cncnc2NC2CCNCC2)c1	ALOX15 inhib 32µM
CC1CCN(C(=O)CSc2nc3ccccc3[nH]2)CC1	ERK AVP inh inconclusive
